This note sets out measurements from PubChem BioAssay (Tox21).

SMILES strings stand for the structures. Where “and” joins values, the source holds several entries; their conditions need not be identical. Identical values can stand only once. Results filed as inconclusive are left out. Calls of active or inactive are those of the source. Unless noted, the call rests on the fitted dose curve; in most records, active means well fitted curve in the direction sought with a large enough effect in the repeat runs; inconclusive means weak or mixed curves; inactive means no such curve, though single readings can be large; an effect the other way counts as inactive or inconclusive.

Test [1] is described as follows: qHTS assay to identify small molecule agonists of the peroxisome proliferator-activated receptor delta (PPARd) signaling pathway - cell viability counter screen (AID 743211). Further: nearly all actives have a fitted effect of over 55% in size. In outline: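 Following 5 h plating at 37 C and 5% CO2, PPARd UAS-bla HEK293H cells took up test compounds for 17 h. Viability was quantified by luminescence 30 min after CellTiter-Glo addition at room temperature.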
(qHTS replaces the single test concentration by a dilution series.)

For test [2], the target named is Peroxisome proliferator-activated receptor delta (Homo sapiens) (UniProt Q03181). Kind of test: qHTS assay to identify small molecule agonists of the peroxisome proliferator-activated receptor delta (PPARd) signaling pathway (AID 743212; calls by dose curve). An outline of the steps:
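Quantitative high-throughput agonist screen in a HEK293H beta-lactamase reporter line under UAS control. Compounds in DMSO, at 37 C. Fluorescence read after 2 h with FRET substrate at room temperature.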

Test [3] can be described thus: qHTS assay to identify small molecule antagonists of the peroxisome proliferator-activated receptor delta (PPARd) signaling pathway - cell viability counter screen (AID 743213). Further: nearly all actives have a fitted effect of over 50% in size. In outline:
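PPARd-bla HEK293H cells (3000/well) got compound plus 300 nM L165041 agonist for 17 h at 37 C. Viability in the same wells came from CellTiter-Glo luminescence after 30 min at room temperature.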

The target in test [4] is Peroxisome proliferator-activated receptor delta (Homo sapiens) (UniProt Q03181). Kind of test: qHTS assay to identify small molecule antagonists of the peroxisome proliferator-activated receptor delta (PPARd) signaling pathway (AID 743215; active means well fitted inhibition curve with a large enough effect in the signal ratio in the repeat runs, not every such curve was filed as active; the % refers to the signal ratio;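 further: cells stimulated with agonist L165041 at 300 nM final during compound exposure; series mostly up to about 62 µM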). An outline of the steps: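 Antagonist-mode beta-lactamase reporter screen: HEK293H cells with UAS-bla under PPARd control, stimulated by 300 nM L165041 (final) alongside test compound for 17 h at 37 C, then FRET fluorescence after 2 h substrate incubation.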

In test [5] the target is Bile acid receptor (Homo sapiens) (UniProt Q96RI1). Kind of test: qHTS assay to identify small molecule antagonists of the farnesoid-X-receptor (FXR) signaling pathway (AID 743217; active means well fitted inhibition curve with a large enough effect in the signal ratio in the repeat runs, not every such curve was filed as active; the % refers to the signal ratio). An outline of the steps:
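Beta-lactamase reporter under UAS control in HEK 293T cells; compound exposure 16 h at 37 °C in the presence of chenodeoxycholic acid (50 uM final); signal from B/G FRET substrate after 2 h at room temperature.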

Test [6] is described as follows: qHTS assay to identify small molecule agonists of the farnesoid-X-receptor (FXR) signaling pathway - cell viability counter screen (AID 743218). Further: nearly all actives have a fitted effect of over 45% in size. An outline of the steps: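 In GeneBLAzer FXR-UAS-bla HEK 293T cells, compounds act for 16 h at 37 C. Cell viability is then scored in the reporter wells by CellTiter-Glo, 30 min at RT, luminescence.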
Test [7] concerns the target Bile acid receptor (Homo sapiens) (UniProt Q96RI1). Kind of test: qHTS assay to identify small molecule agonists of the farnesoid-X-receptor (FXR) signaling pathway (AID 743220; active means well fitted activation curve with a large enough effect in the signal ratio in the repeat runs, not every such curve was filed as active; the % refers to the signal ratio). In outline:
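Beta-lactamase reporter under UAS control in GeneBLAzer FXR HEK 293T cells (5000/well) measured with LiveBLAzer FRET substrate after 2 h at room temperature. Compound exposure lasted 16 h at 37C.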

The nature of test [8]: qHTS assay to identify small molecule antagonists of the farnesoid-X-receptor (FXR) signaling pathway - cell viability counter screen (AID 743221; active means well fitted cell-killing curve with a large enough effect in the repeat runs, not every such curve was filed as active; further: nearly all actives have a fitted effect of over 50% in size). An outline of the steps: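 Compound effects on cell number were measured as CellTiter-Glo luminescence in HEK 293T cells expressing FXR-UAS-bla, after 16 h at 37 C with 50 uM CDCA (final).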
The target of test [9] is Vitamin D3 receptor (Homo sapiens) (UniProt P11473). As to the kind of experiment: qHTS assay to identify small molecule agonists of the vitamin D receptor (VDR) signaling pathway (AID 743222; calls by dose curve). In outline:
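Agonist activity measured in VDR-bla reporter cells. Exposure 16 h, 37C, 5% CO2; detection by B/G FRET substrate, 2 h RT.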

Test [10] shares this target. Kind of test: qHTS assay to identify small molecule antagonists of the vitamin D receptor (VDR) signaling pathway (AID 743223; active means well fitted inhibition curve with a large enough effect in the signal ratio in the repeat runs, not every such curve was filed as active; the % refers to the signal ratio). An outline of the steps:
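Beta-lactamase activity in VDR-bla cells is measured by FRET substrate fluorescence (2 h, room temperature) after cells spend 16 h at 37C with test compound and 3 nM final 1alpha,25-dihydroxyvitamin D3.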

The nature of test [11]: qHTS assay to identify small molecule agonists of the vitamin D receptor (VDR) signaling pathway - cell viability counter screen (AID 743224). Further: series mostly up to about 63 µM; nearly all actives have a fitted effect of over 50% in size. In outline: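 VDR-bla cell line, quantitative HTS format; 16 h compound incubation (37C, 5% CO2); ATP-based CellTiter-Glo luminescence measured in the reporter assay wells.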
Test [12] can be described thus: qHTS assay to identify small molecule antagonists of the vitamin D receptor (VDR) signaling pathway - cell viability counter screen (AID 743225). Further: nearly all actives have a fitted effect of over 50% in size. In outline: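 In this counter screen, VDR-bla HEK 293T cells receive test compound plus 3 nM final calcitriol for 16 h at 37C. Room-temperature steps of 2 h with the beta-lactamase substrate, then 30 min with CellTiter-Glo, precede the luminescence read.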

Test [13] in a line: qHTS assay to identify small molecule agonists of the NFkB signaling pathway - cell viability counter screen (AID 1159515; calls by dose curve; further: series mostly up to about 61 µM; nearly all actives have a fitted effect of over 55% in size). In outline:
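Viability in NFkB-bla ME-180 cells was measured by CellTiter-Glo luminescence, 30 min room temperature, in wells already treated 5 hr with compounds and read for reporter FRET.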

Test [14] is described as follows: qHTS assay to identify small molecule agonists of the endoplasmic reticulum stress response signaling pathway (AID 1159516; active means well fitted activation curve with a large enough effect in the signal ratio in the repeat runs, not every such curve was filed as active; the % refers to the signal ratio). In outline: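 ER stress element reporter (bla) in HeLa. 1,500 cells/well, overnight attachment; 5 hr compound; 2 hr RT substrate; dual-emission fluorescence.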
Test [15] is described as follows: qHTS assay to identify small molecule agonists of the endoplasmic reticulum stress response signaling pathway - cell viability counter screen (AID 1159517; calls by dose curve). In outline: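 Counter-screen wells were identical to the reporter wells. Cells were plated at 1,500 per well and dosed for 5 hr, then read for luminescence 30 min after CellTiter-Glo addition.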
The nature of test [16]: qHTS assay to identify small molecule antagonists of the retinoid-related orphan receptor gamma (ROR-gamma) signaling pathway - cell viability counter screen (AID 1159520). Further: nearly all actives have a fitted effect of over 50% in size. Further: potency means the concentration at half of the fitted maximal effect. An outline of the steps:
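Tet-on ROR gamma CHO cells were given compounds for 2 hr, then doxycycline hyclate at 1 uM final, and incubated 16 hr at 37 C. Viability was measured as ATP content by CellTiter-Glo luminescence.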

Test [17] deals with Nuclear receptor ROR-gamma (Homo sapiens) (UniProt P51449). As to the kind of experiment: qHTS assay to identify small molecule antagonists of the retinoid-related orphan receptor gamma (ROR-gamma) signaling pathway (AID 1159521; further: nearly all actives have a fitted effect of over 50% in size; further: potency means the concentration at half of the fitted maximal effect). In outline:
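Screening format: cell-based luciferase reporter in CHO cells with doxycycline-inducible RORγ. Compound pre-exposure lasts 2 h, doxycycline is 1 uM final, induction runs 16 h at 37 C, and ONE-Glo luminescence is read.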

A short description of test [18]: qHTS assay to identify small molecule agonists of the AP-1 signaling pathway - cell viability counter screen (AID 1159525; calls by dose curve; further: nearly all actives have a fitted effect of over 55% in size). An outline of the steps:
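AP-1-bla ME-180 cells in Opti-MEM with 0.5% dialyzed FBS, compound exposure 5 h at 37 C in 15-point titration. Viability read in the same wells as ATP content by CellTiter-Glo luminescence, normalised to tetra-n-octylammonium bromide and DMSO controls.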

Test [19] can be described thus: qHTS assay to identify small molecule agonists of the AP-1 signaling pathway (AID 1159526; calls by dose curve).
The nature of test [20]: qHTS assay to identify small molecule agonists of the NFkB signaling pathway (AID 1159509; active means well fitted curve in the direction sought with a large enough effect in the signal ratio in the repeat runs, not every such curve was filed as active; the % refers to the signal ratio; further: series mostly up to about 61 µM). In outline: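 After overnight attachment, reporter cells received test compounds, DMSO or positive controls and were incubated 5 hr at 37 C. FRET substrate was then added for 1.5 hr at room temperature before dual-emission fluorescence reading.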

Chain of Bile acid receptor (Homo sapiens) (Q96RI1 whole entry, looked up): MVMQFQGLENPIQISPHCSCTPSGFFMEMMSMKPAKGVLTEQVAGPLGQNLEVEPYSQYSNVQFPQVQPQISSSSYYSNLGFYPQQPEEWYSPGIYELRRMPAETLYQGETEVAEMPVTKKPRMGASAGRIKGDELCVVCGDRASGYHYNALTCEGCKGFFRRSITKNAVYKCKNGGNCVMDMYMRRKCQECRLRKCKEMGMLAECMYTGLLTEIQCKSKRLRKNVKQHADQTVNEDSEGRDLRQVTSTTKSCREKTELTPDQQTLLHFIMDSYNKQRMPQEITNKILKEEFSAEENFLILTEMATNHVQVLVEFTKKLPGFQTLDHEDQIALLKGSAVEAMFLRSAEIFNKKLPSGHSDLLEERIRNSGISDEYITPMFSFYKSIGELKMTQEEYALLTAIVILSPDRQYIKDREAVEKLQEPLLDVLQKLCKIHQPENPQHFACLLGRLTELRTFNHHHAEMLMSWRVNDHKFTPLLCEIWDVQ
Chain of Vitamin D3 receptor (Homo sapiens) (P11473 whole entry, looked up): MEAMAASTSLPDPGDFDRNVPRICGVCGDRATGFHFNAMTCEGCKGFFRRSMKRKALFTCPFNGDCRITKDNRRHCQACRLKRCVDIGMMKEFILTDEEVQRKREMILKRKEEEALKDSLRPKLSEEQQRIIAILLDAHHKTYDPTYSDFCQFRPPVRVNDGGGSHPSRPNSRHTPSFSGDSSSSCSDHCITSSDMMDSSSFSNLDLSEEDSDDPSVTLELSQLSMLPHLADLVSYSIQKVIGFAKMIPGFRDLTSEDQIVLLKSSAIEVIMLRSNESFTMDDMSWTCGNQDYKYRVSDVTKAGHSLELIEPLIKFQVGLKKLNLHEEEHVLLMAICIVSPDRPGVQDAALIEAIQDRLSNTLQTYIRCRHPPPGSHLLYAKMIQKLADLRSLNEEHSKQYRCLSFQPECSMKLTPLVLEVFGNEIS
Chain of Peroxisome proliferator-activated receptor delta (Homo sapiens) (Q03181 whole entry, looked up): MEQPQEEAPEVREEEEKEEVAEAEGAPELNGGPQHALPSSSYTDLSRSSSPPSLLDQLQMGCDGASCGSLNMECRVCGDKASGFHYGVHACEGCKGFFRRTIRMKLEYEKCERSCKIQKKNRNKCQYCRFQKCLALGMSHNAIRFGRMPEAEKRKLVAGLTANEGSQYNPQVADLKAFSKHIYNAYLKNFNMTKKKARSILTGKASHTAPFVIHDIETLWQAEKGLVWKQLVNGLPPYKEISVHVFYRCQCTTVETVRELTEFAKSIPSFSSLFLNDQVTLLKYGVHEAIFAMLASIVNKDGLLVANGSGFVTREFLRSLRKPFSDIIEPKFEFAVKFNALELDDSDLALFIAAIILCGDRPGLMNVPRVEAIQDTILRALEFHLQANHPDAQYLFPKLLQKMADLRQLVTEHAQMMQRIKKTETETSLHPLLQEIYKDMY

`CC(C)C1(C)N=C(c2nc3ccccc3cc2C(=O)O)NC1=O` (stereo unspecified): the call in test [1], in test [2], in test [3], in test [5], in test [6] and in test [7] was inactive. Moreover, the result in [8], in test [9], in test [10], in test [11], in test [12] and in test [13] was inactive. Besides, the compound was called inactive in [14] and in [15]. The Potency entry in test [4], in [16], in test [17], in test [18] and in test [19] was “inactive” each time.
On to `O=[N+]([O-])c1ccccc1`, for which the outcome in test [1], in test [2], in test [3], in test [6], in [8] and in test [11] was inactive. Moreover, the result in test [12], in test [20], in test [13] and in test [15] was inactive. Also, the Potency entry in test [4], in test [16], in test [17], in test [18] and in test [19] was “inactive” throughout.
As for `O=c1ccc(=O)[nH][nH]1`, the compound was classed as inactive in test [1], in test [3], in test [5], in test [6], in [7] and in [8]. Further, the outcome in [9], in [10], in test [11], in test [12], in [13] and in test [14] was inactive. The compound was classed as inactive in test [15]. In addition, the Potency entry in test [16], in test [17], in [18] and in test [19] was “inactive” each time.
Consider `CCCCN(CCCC)SN(C)C(=O)Oc1cccc2c1OC(C)(C)C2`, for which the outcome in [1], in [2], in [3], in test [6], in test [8] and in test [9] was inactive. For the same compound, the result in test [10], in test [11], in test [12], in [13], in test [14] and in test [15] was inactive. Also, the Potency result in test [4], in test [18] and in [19] was “inactive” throughout. For the same compound, the Potency in test [16] is 62.1 µM (active); in test [17], 22 µM (active) and 30.6 µM (active).
As for `CCN(CC)CCO`, the call in [1], in [2], in [3], in [6], in test [8] and in test [11] was inactive. In addition, the compound was called inactive in test [12], in test [13] and in test [15]. In addition, the Potency entry in test [4], in test [16], in test [17], in [18] and in test [19] was “inactive” in each case.
On to `C#CC(C)(C)NC(=O)c1cc(Cl)cc(Cl)c1`, for which the call in [1], in test [2], in [3], in [6], in test [8] and in test [9] was inactive. Further, the result in test [10], in test [11], in test [12], in test [13], in test [14] and in test [15] was inactive. Moreover, the Potency entry in test [4], in [17], in test [18] and in test [19] was “inactive” each time.
On to `[N-]=[N+]=[N-]`, for which the result in [1], in test [2], in test [3], in [6], in [8] and in [9] was inactive. For the same compound, the compound was classed as inactive in [10], in [11], in test [12], in test [13], in test [14] and in test [15]. For the same compound, the Potency result in test [4], in [17], in [18] and in test [19] was “inactive” throughout.
For `OC(O)C(Cl)(Cl)Cl`, the call in test [1], in test [2], in test [3], in test [5], in test [6] and in [7] was inactive. Further, the compound was classed as inactive in [8], in test [11], in test [12], in test [13], in [14] and in test [15]. The Potency entry in [4], in [16], in test [17] and in [19] was “inactive” in each case.
As for `CCNc1nc(NC(C)(C)C)nc(SC)n1`, the call in test [1], in test [2], in test [3], in test [5], in [6] and in test [7] was inactive. The compound was called inactive in [8], in [9], in test [10], in [11], in test [12] and in [13]. The result in test [15] was inactive. The Potency entry in test [4], in test [16] and in test [19] was “inactive” in each case.
